Hits are enriched below; roughly 6.3% of the tested compounds scored in any of these assays.
ATXN viability = cell viability loss in ATXN counter-screen | Potency, µM (highest dose often 56.7 µM), most hits filed as cytotoxic | 0.49% of 400,000 active | S2 cells (HEK-293 line with an ATXN2-luciferase reporter) viability, CellTiter-Fluor protease fluorescence, 24 h; further: nearly all actives have a fitted effect of over 40% in size
TGFb SMAD3 inh = TGF-b pathway inhibition | HepG2 CAGA-GFP TGF-b/SMAD3 reporter, GFP fluorescence, 18 h; TGF-beta stimulated, 500 pg/mL final | Potency, µM (highest dose often 46.1 µM), hits mostly inhibitors | 1.2% of 410,000 active | AID 588855; further: nearly all actives have a fitted effect of over 65% in size
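Inhibition of TGF-beta-driven CAGA-GFP reporter expression in HEPG2 cells is measured by cellular GFP fluorescence after 18 h stimulation with 500 pg/mL recombinant TGF-beta in 1% FBS medium at 37 degrees C.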
ATXN2 expr inh = reduces ATXN2 reporter expression in HEK-293 cells. HEK-293 ATXN2-luciferase reporter, luminescence, 24 h. Potency, µM (titrated, usually from 57 µM), actives largely listed as inhibitors. 0.72% of 360,000 active; further: nearly all actives have a fitted effect of over 55% in size
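qHTS (up to 57 uM final) was run with 24 h compound exposure of reporter cells at 37 °C. Each well was multiplexed: SteadyGlo luminescence measured ATXN2-luciferase expression after a fluorogenic Gly-Phe-AFC viability readout (25 uM final).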
RORg inh = inhibitors of mouse ROR gamma transcriptional activity | P51450 | Drosophila S2 Gal4-RORgamma UAS-luciferase reporter, 20 h | Potency, µM (top dose mostly 53.6 µM), hits mostly inhibitors | 5.4% of 310,000 active | AID 2551; further: nearly all actives have a fitted effect of over 60% in size
Target sequence (P51450 whole entry, looked up, the tested form may be a part): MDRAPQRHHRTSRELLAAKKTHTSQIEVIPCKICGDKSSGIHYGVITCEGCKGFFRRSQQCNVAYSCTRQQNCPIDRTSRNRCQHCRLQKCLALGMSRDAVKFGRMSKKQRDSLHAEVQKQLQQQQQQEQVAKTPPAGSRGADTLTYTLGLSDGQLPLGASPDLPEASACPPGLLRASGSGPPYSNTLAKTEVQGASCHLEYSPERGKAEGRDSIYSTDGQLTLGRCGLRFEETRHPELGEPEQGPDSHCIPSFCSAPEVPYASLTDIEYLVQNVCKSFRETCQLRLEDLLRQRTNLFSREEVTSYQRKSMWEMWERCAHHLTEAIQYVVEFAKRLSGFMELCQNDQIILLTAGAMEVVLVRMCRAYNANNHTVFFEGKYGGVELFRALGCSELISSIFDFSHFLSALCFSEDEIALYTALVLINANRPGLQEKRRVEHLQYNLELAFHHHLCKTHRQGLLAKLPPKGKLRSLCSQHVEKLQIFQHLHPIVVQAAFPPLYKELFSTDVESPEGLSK
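Compounds are pin-transferred onto Drosophila Schneider cells expressing a copper-inducible Gal4–ROR gamma transactivation domain fusion. After 1 hr, copper sulfate is added to 700 uM final; luciferase is read 20 hr later.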
HepG2 tox = kills HepG2 cells in TGF-b inhibitor counter-screen. 0.76% of 410,000 active. HepG2 CAGA-GFP viability, ATP luminescence, 18 h. AID 588856. Potency, µM (highest dose often 46.1 µM), hits mostly cytotoxic
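HepG2 CAGA-GFP cells (1000/well, DMEM with 1% FBS) received compound, then TGF-beta at 500 pg/mL final, and were incubated 18 hours at 37 degrees C. Viability was read by CellTiter-Glo luminescence. Media-only wells were set as complete cell-killing and DMSO as no toxicity.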
VP16 counter = Gal4-VP16 reporter inhibition counter-screen; Potency, µM (highest dose often 53.6 µM), hits mostly inhibitors; 3.5% of 310,000 active; Drosophila S2 Gal4-VP16 UAS-luciferase, luminescence, 20 h;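 further: Gal4-VP16 expression switched on by copper sulfate through the metallothionein promoter; nearly all actives have a fitted effect of over 50% in size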
Numbers stand for hits; 0 = inactive; ? = inconclusive; - = not tested or not shown; [ ] = dose if it differs, or a comment. The call rests on the fitted dose curve; in most records, active means well fitted curve in the direction sought with a large enough effect; inconclusive means small, poorly fitted or top-dose-only effect, or another doubt; inactive means no such curve, though single readings can be large; an effect the other way counts as inactive or inconclusive.

SMILES	ATXN viability	TGFb SMAD3 inh	ATXN2 expr inh	RORg inh	HepG2 tox	VP16 counter
COc1ccc(O)c(-c2cc(-c3cccs3)[nH]n2)c1	0	0	0	4µM	0	?
COc1ccc(C(=O)N(Cc2ccco2)Cc2cccs2)cc1	-	0	-	-	0	-
CCN1CCN(Cc2ccc(NC(=O)c3cc(NC(=O)c4cc(-c5ccc(OC)cc5)n[nH]4)cc(OC)c3)cc2C(F)(F)F)CC1	18µM	?	14µM	?	0	?
Cc1ccc(NS(=O)(=O)c2cc(-c3cnc(C4CC4)o3)ccc2C)cc1Cl	0	7.1µM	0	-	11µM	-
O=C1N/C(=N\N=C\c2ccco2)SC1Cc1ccccc1[N+](=O)[O-] (configuration not stated)	11µM	0	-	3.2µM	0	5µM
CC1CCN(C(=S)NC(=O)c2ccccc2)CC1	?	0	0	2.8µM	0	4.5µM
c1ccc(-c2nnc3n2CCCC3)cc1	0	0	0	0	0	0
O=C(Cc1cccs1)Nc1cccc(-c2nc3cc4ccccc4cc3[nH]2)c1	?	11µM	0	0	0	?
Cc1ccc(NC(=S)N(CCCN2CCCC2)Cc2cccn2Cc2ccc(Cl)cc2)cc1C	0	18µM	0	0	11µM	0
O=C(N/N=C/c1ccccc1Cl)C1CC1	0	0	0	0	0	0
CCCOc1ccccc1/C=N/NC(=O)C1CC1	0	0	0	8.9µM	0	0
O=C(Nc1nnc(-c2ccc3c(c2)OCCO3)o1)c1ccc(Cc2ccccc2)cc1	25µM	?	?	5.6µM	0	7.1µM
Fc1ccc(NC(=S)N/N=C/c2ccc(F)c(F)c2)c(F)c1	-	0	-	1.12µM	0	2.51µM
Cc1cccc(-n2c(Cc3ccccc3)nnc2SCc2nc(-c3cccs3)no2)c1	?	13µM	?	-	0	-
O=C(/C=C/c1ccc(Cl)cc1Cl)c1nc2ccccc2[nH]1	0	0	0	0	0	0
O=C(Nc1nnc(C2=COCCO2)o1)c1ccc(S(=O)(=O)N2CCCC2)cc1	0	0	0	0	0	0
Cc1cc(C(=O)N2CCCC2(C)C(=O)NCC(C)C)nn1C(C)(C)C (configuration not stated)	0	0	0	-	0	-
COc1ccc(CN(C(=O)Cn2nnc(-c3ccc(C)o3)n2)C(C(=O)NCC2CCCO2)c2ccco2)cc1 (configuration not stated)	0	0	0	5µM	0	7.1µM
CN(C)CC(=O)N1c2ccccc2CCc2ccc(NC(=O)c3ccc(N)cc3)cc21	0	0	0	7.9µM	0	7.1µM
O=C(NC1CC1)c1cccc(NC(=O)C2CCN(S(=O)(=O)c3ccccc3C(F)(F)F)CC2)c1	0	0	-	-	0	-
O=[N+]([O-])c1ccc(S(=O)(=O)Nc2nc3ccccc3nc2Nc2ccccc2)cc1	?	?	?	8.91µM	0	?
CCC[C@@H]1C[C@@H](C(=O)N[C@@H]([C@H]2O[C@H](SC)[C@H](OP(=O)(O)O)[C@@H](O)[C@H]2O)[C@H](C)Cl)N(C)C1	0	-	-	-	-	-
O=C(c1ccc2c(c1)OCO2)C1CCCN(Cc2cccc(C(F)(F)F)c2)C1 (configuration not stated)	0	?	0	0	0	0
CCC1=NN(C(=O)Cc2ccc([N+](=O)[O-])cc2)C(O)(C(C)(C)C)C1 (configuration not stated)	0	0	0	8.9µM	0	0
Cc1ccc(-c2cc(C(=O)N/N=C/c3ccccc3O)n[nH]2)o1	?	?	20µM	?	0	?
SMILES	ATXN viability	TGFb SMAD3 inh	ATXN2 expr inh	RORg inh	HepG2 tox	VP16 counter
O=S(=O)(c1ccc2c(c1)OCCO2)C1CCC(S(=O)(=O)c2c(F)cccc2F)CC1 (configuration not stated)	0	0	0	-	0	-
CCn1c(SCc2ccc(Cl)cc2Cl)nc2nc3c(cc2c1=O)CCCC3	?	0	?	7.1µM	0	0
CC1CCC2(CC1)NC(=O)N(CC(=O)Nc1ccc(N3CCCCC3)cc1)C2=O (configuration not stated)	0	0	-	-	0	-
CC(C)C(=O)N1CCC1(C)C(=O)Nc1nc2ccccc2[nH]1 (configuration not stated)	0	0	0	-	0	-
O=C(Nc1ccsc1C(=O)O)c1ccc(Cl)cc1	0	0	0	0	0	?
O=C(O)c1cccc(NC(=S)NC(=O)c2ccncc2)c1	0	0	0	0	0	0
O=C(CNC(=O)OCc1ccccc1)NCC(=O)N1CCCC1C(=O)OCc1ccccc1 (configuration not stated)	0	?	0	0	11µM	0
COc1ccc(CC(=O)Nc2sc3c(c2C(=O)Nc2cccc(Cl)c2)CCCCC3)cc1	-	?	?	-	18µM	-
CC(=O)N1CCN(S(=O)(=O)c2cccc(C(=O)OCC(=O)NCc3ccccc3Cl)c2)CC1	0	0	-	-	0	-
COc1ccc(/C=C/c2ccc3ccccc3n2)c(OC)c1	-	0	-	-	0	-
COCCNC(=O)c1ccc(S(=O)(=O)N2CCCc3ccccc32)cc1	0	0	0	0	0	16µM
COc1ccc(CCNCC(O)COc2cccc(C)c2)cc1OC (configuration not stated)	0	-	-	-	-	-
CCOC(=O)CCN1C(=O)[C@H]2[C@H]3[C@H](O)[C@H](O)C/C(=N/OCC(C)C)[C@H]3CC[C@@H]2C1=O	-	-	-	0[10 µM]	-	0[10 µM]
O=C1CC(Sc2nnnn2-c2ccccc2)C(=O)N1c1cccc(Cl)c1 (configuration not stated)	?	?	?	3.5µM	0	3.2µM
Cn1c(/C=N/c2nc3ccccc3[nH]2)nc2ccccc21	0	?	0	17.8µM	0	?
Cc1cc(C)cc(NC(=O)Cn2nnc(C(=O)Nc3cc(C)cc(C)c3)c2N)c1	0	?	0	-	0	-
CC(=NNC(=S)Nc1ccccc1Cl)c1ccccn1	?	?	?	-	0	-
COc1ccc2c(C(=O)CCl)c[nH]c2c1	0	14.1µM	0	?	6.31µM	17.8µM
COC(=O)c1ccccc1NC(=S)NC(C)=O	?	?	?	?	0	0
COc1ccccc1N1CN(CCc2ccccc2)CNC1=S	0	0	0	0	0	?
COC(=O)c1ccccc1NC(=S)NC(NC(=O)COc1ccccc1)C(Cl)(Cl)Cl (configuration not stated)	0	?	0	5.62µM	0	?
C(=C\c1nc2ccccc2nc1/C=C/c1ccc2c(c1)OCO2)/c1ccc2c(c1)OCO2	-	0	-	-	0	-
Cc1cc(C)nc(Sc2nc(Cl)nc(N(c3ccccc3)c3ccccc3)n2)n1	0	?	0	11.2µM	0	?
Cc1ccccc1-c1ccc(CN2CCc3nnc(CNC(=O)c4ccccn4)n3CC2)cc1	0	-	-	-	-	-
Cc1ccc(-c2cn(-c3cccc(Cl)c3)c(S(=O)(=O)CC(=O)Nc3cccc(C)c3)n2)cc1	?	?	0	-	0	-
O=C1OC(c2cccs2)Sc2ccccc21 (configuration not stated)	0	0	0	-	0	-
COc1ccc(Cn2c(CNS(=O)(=O)c3ccc(C)c(C)c3)nc3cccnc32)cc1	-	?	-	-	0	-
Cc1ccc(NC(=S)NC(=O)/C=C/c2ccco2)c(O)c1	0	0	0	8.9µM	0	?

Assay outcomes: PubChem BioAssay, National Center for Advancing Translational Sciences (NCATS)
